The panel holds about 79,000 compounds, 15% with a hit somewhere; the sample as a whole holds those more often. Active and inactive are the calls of the source. Cut-off read from the data, not from the text of the source: active = growth inhibition above about 70%; inactive = the rest.
Legend:
[1] = NCI Yeast Anticancer Drug Screen. Data for the mec2-1 strain (AID 157); conditions: S. cerevisiae mec2-1 strain, active compounds read high
Summary of the method: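 Vehicle-treated cultures served as reference for growth inhibition of compound-exposed mec2-1 yeast.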

[2] = NCI Yeast Anticancer Drug Screen. Data for the rad14 strain (AID 159);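 note: 0% = growth of vehicle-treated control cultures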; conditions: S. cerevisiae rad14 strain growth inhibition, active compounds read high
Summary of the method: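 Screen for anticancer potential: a yeast strain altered in DNA damage repair is grown with compound, and reduced growth is quantified against vehicle controls.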

[3] = NCI Yeast Anticancer Drug Screen. Data for the sgs1 mgt1 strain (AID 161);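 note: 0% = growth of cultures given vehicle only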; conditions: S. cerevisiae sgs1 mgt1 strain, active compounds read high
Summary of the method: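 Genetically altered yeast, compound exposure, growth inhibition relative to vehicle.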

[4] = NCI Yeast Anticancer Drug Screen. Data for the CLN2oe strain (AID 163);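 note: 0% = growth of vehicle-only control cultures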; conditions: S. cerevisiae CLN2oe strain, active compounds read high
Summary of the method: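 Inhibition relative to vehicle-treated yeast is reported. Cells: strain with genetic alteration in cell-cycle control, grown with compound.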

[5] = NCI Yeast Anticancer Drug Screen. Data for the cln2 rad14 strain (AID 165);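 note: 0% = growth equal to vehicle treated cultures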; conditions: S. cerevisiae cln2 rad14 strain, active compounds read high
Summary of the method: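 Each compound was tested on cln2 rad14 yeast. Inhibition of growth was calculated against vehicle-exposed controls.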

[6] = NCI Yeast Anticancer Drug Screen. Data for the bub3 strain (AID 167); conditions: S. cerevisiae bub3 mutant strain, active compounds read high
Summary of the method: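 Screening used yeast with an engineered genetic alteration affecting cell cycle control. Compound-exposed cultures were compared with vehicle cultures, and reduced growth was taken as inhibition.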

[7] = NCI Yeast Anticancer Drug Screen. Data for the wt2 strain (AID 169);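 note: 0% = growth of vehicle-treated yeast cultures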; conditions: S. cerevisiae wt2 strain growth inhibition, active compounds read high
Summary of the method: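 Inhibition of yeast growth was determined after compound treatment, normalised to controls receiving only vehicle.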

[8] = NCI Yeast Anticancer Drug Screen. Data for the mlh1 strain (AID 171);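 note: 0% = growth of vehicle-treated control cultures of the same strain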; conditions: S. cerevisiae mlh1 strain growth inhibition, active compounds read high
Summary of the method: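 Vehicle-normalised growth inhibition of a repair- or checkpoint-altered yeast strain following compound treatment.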

[9] = NCI Yeast Anticancer Drug Screen. Data for the mlh1 rad18 strain (AID 175); conditions: S. cerevisiae mlh1 rad18 strain growth inhibition, active compounds read high
Summary of the method: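 Vehicle-treated cultures served as the reference for growth inhibition in a yeast strain carrying DNA damage repair alterations exposed to each compound.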

[10] = NCI Yeast Anticancer Drug Screen. Data for the rad18 strain (AID 177); conditions: S. cerevisiae rad18 mutant growth inhibition, active compounds read high
Summary of the method: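 Test articles were incubated with altered yeast defective in DNA damage repair. Results are given as inhibition of growth versus vehicle.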

[11] = NCI Yeast Anticancer Drug Screen. Data for the rad52 strain (AID 147);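 note: 0% = growth of vehicle-treated control cultures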; conditions: S. cerevisiae rad52 mutant growth inhibition, active compounds read high
Summary of the method: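 Vehicle-treated cultures served as the reference for growth inhibition of compound-exposed yeast bearing a DNA repair mutation.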

[12] = NCI Yeast Anticancer Drug Screen. Data for the rad50EPP+ strain (AID 151);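 note: 0% = growth of vehicle-treated control cultures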; conditions: S. cerevisiae rad50 mutant strain, active compounds read high
Summary of the method: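 In this screen, rad50EPP+ yeast were exposed to compounds. Growth inhibition was scored against vehicle-treated controls.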

[13] = NCI Yeast Anticancer Drug Screen. Data for the mgt1 strain (AID 153); conditions: S. cerevisiae mgt1 mutant growth inhibition, active compounds read high
Summary of the method: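 mgt1 strain exposed; growth vs vehicle control recorded as inhibition.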

[14] = NCI Yeast Anticancer Drug Screen. Data for the rad50 strain (AID 155);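 note: 0% = growth of vehicle-only cultures of the same strain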; conditions: S. cerevisiae rad50 strain growth inhibition, active compounds read high
Summary of the method: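 Relative growth inhibition (compound vs vehicle) was measured in yeast with a defined repair-gene alteration.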

[15] = NCI Yeast Anticancer Drug Screen. Data for the sgs1 strain (AID 173);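 note: 0% = growth of vehicle-only control cultures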; conditions: S. cerevisiae sgs1 mutant, active compounds read high
Summary of the method: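 Screen format: yeast with repair or checkpoint alterations, compound exposure, growth read relative to vehicle.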

[16] = at 5.0 µM (retest, dose inferred, filed as 0.5)
[17] = at 50.0 µM (retest, dose inferred, filed as 5.0)

Measured: growth inhibition

CC(=O)/C=C/c1cccc([N+](=O)[O-])c1
inactive: [2]; at 1.2 µM -2% | [2]; at 3.7 µM 0% | [2]; at 11.0 µM 7% | [2]; at 33.0 µM 21% | [3]; [16] -3% | [3]; at 50.0 µM 48% | [4]; at 1.2 µM -2% | [4]; at 3.7 µM -2% | [4]; at 11.0 µM 1% | [4]; at 33.0 µM 6% | [4]; at 100.0 µM 44% | [5]; [16] 5% | [5]; [17] 4% | [5]; at 50.0 µM 6.15% | [6]; at 1.2 µM -4% | [6]; at 3.7 µM -5% | [6]; [16] 31% | [6]; at 11.0 µM -2% | [6]; at 33.0 µM 28% | [7]; at 1.2 µM 1% | [7]; at 3.7 µM 4% | [7]; at 11.0 µM 10% | [7]; at 33.0 µM 28% | [8]; at 1.2 µM 2% | [8]; at 3.7 µM 1% | [8]; at 11.0 µM 10% | [8]; at 33.0 µM 32% | [9]; [16] 12% | [10]; at 1.2 µM 1% | [10]; at 3.7 µM 2% | [10]; at 11.0 µM 21% | [10]; at 33.0 µM 22%
active: [1]; at 100.0 µM 95% | [2]; at 100.0 µM 91% | [3]; [17] 85% | [6]; [17] 89% | [6]; at 50.0 µM 72.4% | [6]; at 100.0 µM 91% | [7]; at 100.0 µM 88% | [8]; at 100.0 µM 95% | [9]; [17] 94% | [9]; at 50.0 µM 81.7% | [10]; at 100.0 µM 77%

O=c1[nH]c2c([N+](=O)[O-])cccc2c2ccccc12
inactive: [11]; at 1.2 µM -1% | [11]; at 3.7 µM 0% | [11]; at 11.0 µM 6% | [11]; at 33.0 µM 40% | [12]; at 1.2 µM 5% | [12]; at 3.7 µM 12% | [12]; at 11.0 µM 26% | [12]; at 33.0 µM 52% | [13]; at 1.2 µM -4% | [13]; at 3.7 µM -3% | [13]; at 11.0 µM -3% | [13]; at 33.0 µM 19% | [14]; at 1.2 µM 2% | [14]; at 3.7 µM -42% | [14]; [16] 7% | [14]; at 11.0 µM 33% | [14]; at 33.0 µM 53% | [1]; at 1.2 µM 0% | [1]; at 3.7 µM 0% | [1]; [16] 4% | [1]; at 11.0 µM 3% | [1]; at 33.0 µM 17% | [1]; [17] 52% | [2]; at 1.2 µM 2% | [2]; at 3.7 µM 5% | [2]; at 11.0 µM 12% | [2]; at 33.0 µM 24% | [3]; [16] 2% | [3]; [17] 51% | [4]; at 1.2 µM -13% | [4]; at 3.7 µM -15% | [4]; at 11.0 µM -16% | [4]; at 33.0 µM -29% | [4]; at 100.0 µM 12% | [5]; [16] -13% | [5]; [17] 11% | [6]; at 1.2 µM -4% | [6]; at 3.7 µM -6% | [6]; [16] 3% | [6]; at 11.0 µM 0% | [6]; at 33.0 µM 28% | [8]; at 1.2 µM -2% | [8]; at 3.7 µM -2% | [8]; at 11.0 µM 0% | [8]; at 33.0 µM 18% | [15]; at 1.2 µM -2% | [15]; at 3.7 µM 0% | [15]; at 11.0 µM 7% | [15]; at 33.0 µM 40% | [9]; [16] 4% | [9]; [17] 41%
active: [11]; at 100.0 µM 89% | [12]; at 100.0 µM 76% | [13]; at 100.0 µM 90% | [14]; [17] 80% | [14]; at 50.0 µM 96.2% | [14]; at 100.0 µM 95% | [1]; at 50.0 µM 96% | [1]; at 100.0 µM 89% | [2]; at 100.0 µM 86% | [3]; at 50.0 µM 96.8% | [5]; at 50.0 µM 93% | [6]; [17] 72% | [6]; at 50.0 µM 95% | [6]; at 100.0 µM 90% | [8]; at 100.0 µM 88% | [15]; at 100.0 µM 90% | [9]; at 50.0 µM 96.2%

COc1cc(OC)c(CSCC(NC(=O)OCC2c3ccccc3-c3ccccc32)C(=O)O)c(OC)c1 (centres undefined)
active: [11]; at 33.0 µM 97% | [11]; at 100.0 µM 98% | [13]; at 33.0 µM 97% | [13]; at 100.0 µM 98% | [14]; at 33.0 µM 94% | [14]; [17] 99% | [14]; at 50.0 µM 98.6% | [14]; at 100.0 µM 98% | [1]; at 33.0 µM 96% | [1]; [17] 99% | [1]; at 50.0 µM 99.2% | [1]; at 100.0 µM 98% | [2]; at 33.0 µM 96% | [2]; at 100.0 µM 99% | [3]; [17] 98% | [3]; at 50.0 µM 99% | [4]; at 33.0 µM 99% | [4]; at 100.0 µM 98% | [5]; [17] 99% | [5]; at 50.0 µM 98.4% | [6]; at 33.0 µM 95% | [6]; [17] 99% | [6]; at 50.0 µM 99.2% | [6]; at 100.0 µM 98% | [7]; at 33.0 µM 98% | [7]; at 100.0 µM 98% | [15]; at 33.0 µM 95% | [15]; at 100.0 µM 98% | [9]; [17] 99% | [9]; at 50.0 µM 98.4% | [10]; at 33.0 µM 96% | [10]; at 100.0 µM 97%
inactive: [11]; at 1.2 µM 0% | [11]; at 3.7 µM 5% | [11]; at 11.0 µM 48% | [12]; at 1.2 µM -2% | [12]; at 3.7 µM -2% | [12]; at 11.0 µM -1% | [12]; at 33.0 µM 0% | [12]; at 100.0 µM -3% | [13]; at 1.2 µM -2% | [13]; at 3.7 µM 8% | [13]; at 11.0 µM 52% | [14]; at 1.2 µM -6% | [14]; at 3.7 µM -9% | [14]; [16] 15% | [14]; at 11.0 µM 43% | [1]; at 1.2 µM 2% | [1]; at 3.7 µM 11% | [1]; [16] 12% | [1]; at 11.0 µM 55% | [2]; at 1.2 µM -2% | [2]; at 3.7 µM 10% | [2]; at 11.0 µM 68% | [3]; [16] -4% | [4]; at 1.2 µM 0% | [4]; at 3.7 µM 13% | [4]; at 11.0 µM 68% | [5]; [16] 52% | [6]; at 1.2 µM 0% | [6]; at 3.7 µM 10% | [6]; [16] 3% | [6]; at 11.0 µM 61% | [7]; at 1.2 µM -1% | [7]; at 3.7 µM 6% | [7]; at 11.0 µM 58% | [15]; at 1.2 µM 1% | [15]; at 3.7 µM 9% | [15]; at 11.0 µM 45% | [9]; [16] 5% | [10]; at 1.2 µM 0% | [10]; at 3.7 µM 8% | [10]; at 11.0 µM 36%

Source: PubChem BioAssay (NCI)
